# According to PubChem BioAssay (NCATS):
# Inconclusive results are not listed. Where a call stands in place of a potency, no number is given. Calls of active or inactive are those of the source. Unless noted, the call rests on the fitted dose curve; in most records, active means well fitted curve in the direction sought with a large enough effect; inconclusive means small, poorly fitted or top-dose-only effect, or another doubt; inactive means no such curve, though single readings can be large; an effect the other way counts as inactive or inconclusive.
# Key:
# [1] = qHTS for differential inhibitors of proliferation of Plasmodium falciparum line 7G8 (AID 1815);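 further: parasite growth measured after three days of incubation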; further: potency means the concentration at half of the fitted maximal effect
# [2] = qHTS for differential inhibitors of proliferation of Plasmodium falciparum line GB4 (AID 1816); conditions: Potency: Plasmodium falciparum GB4 proliferation inhibition;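 further: parasite growth measured after 72 h incubation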; further: potency means the concentration at half of the fitted maximal effect
# [3] = qHTS for differential inhibitors of proliferation of Plasmodium falciparum line Dd2 (AID 1882); conditions: Potency: Plasmodium falciparum Dd2 proliferation inhibition; further: nearly all actives have a fitted effect of over 65% in size; further: potency means the concentration at half of the fitted maximal effect
# Procedure, shortened: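 RBC culture, 0.3% parasitemia / 2.5% Hct final; cpd added by pin tool in DMSO; 72 h, 37 C, 5% CO2; lysis buffer + SYBR Green I, o/n RT dark; FI 485/535; norm. to artemisinin 0.29 uM and DMSO.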
# [4] = qHTS for differential inhibitors of proliferation of Plasmodium falciparum line W2 (AID 1883); conditions: Potency: Plasmodium falciparum W2 proliferation inhibition;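 further: potency means the concentration at half of the fitted maximal effect; parasites grown with compound for 72 h before lysis and staining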
# [5] = target: Ferritin light chain (Equus caballus) (UniProt P02791); assay: qHTS Validation Assay for Identification of Novel General Anesthetics (AID 2323); further: series mostly up to about 77 µM
# Procedure, shortened: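 Competitive displacement of profluorescent 1-aminoanthracene (1-AMA, 50% saturated solution in PBS) from 10 uM horse-spleen apoferritin. Compounds incubated 10 min at room temperature; fluorescence read at 380 nm excitation/535 nm emission, normalized to free 1-AMA and complex, fitted with four-parameter Hill equation.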
# [6] = qHTS for differential inhibitors of proliferation of Plasmodium falciparum line HB3 (AID 1886); conditions: Potency: Plasmodium falciparum HB3 proliferation inhibition;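 further: parasites grown with compound for 72 h before SYBR Green readout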; further: potency means the concentration at half of the fitted maximal effect
# [7] = qHTS for differential inhibitors of proliferation of Plasmodium falciparum line 3D7 (AID 1876); further: potency means the concentration at half of the fitted maximal effect
# [8] = qHTS for differential inhibitors of proliferation of Plasmodium falciparum line D10 (AID 1877);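 further: parasites grown with compound for 72 h before DNA staining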; further: potency means the concentration at half of the fitted maximal effect
# [9] = qHTS Assay for Modulators of Human Peripheral Myelin Protein 22 (PMP22) Expression/Activity (AID 1967; active means well fitted curve in the direction sought with a large enough effect in the signal ratio; the % refers to the signal ratio)
# Procedure, shortened: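 MSC80 mouse Schwann cells stably carrying Pmp22 promoter–green click beetle luciferase plus EF-alpha–red luciferase control were dosed for 24h at 37 °C. Dual-colour luminescence was filter-overlap corrected; %Activity came from green/red ratio versus untreated cells.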
# [10] = qHTS Assay for Identification of Small Molecule Inducers of Hypoxia Response (AID 2120; active means well fitted curve in the direction sought with a large enough effect in the signal ratio, with a control signal flat, not every such curve was filed as active; the % refers to the signal ratio)
# Procedure, shortened: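 Read-out: CCF4 FRET emission ratio 460nm/530nm (excitation 405nm), converted to %Activity, with AC50 fitted across a compound titration. ME-180 cells carried an HRE-driven beta-lactamase reporter; compound exposure 17 h, 37 degrees C.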
# Chain of Ferritin light chain (Equus caballus) (P02791 2-175 limits assumed): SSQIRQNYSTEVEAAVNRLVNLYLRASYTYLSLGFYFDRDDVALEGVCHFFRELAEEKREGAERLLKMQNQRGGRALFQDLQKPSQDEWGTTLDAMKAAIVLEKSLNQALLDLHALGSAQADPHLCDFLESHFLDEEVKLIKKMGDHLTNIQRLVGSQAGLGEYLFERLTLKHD
smiles,measurement,setting,value
COC(=O)N1CCN(C(=O)Cc2ccc(Cl)c(Cl)c2)C(CN2CCCC2)C1 (configuration not stated),Potency,[1],12.6 µM (active)
same,Potency,[2],10 µM (active)
same,Potency,[3],7.94 µM (active)
same,Potency,[4],2.82 µM (active)
same,outcome,[5],inactive
COc1ccc2c(c1)[C@@]13CCCC[C@H]1[C@@H](C2)NCC3,Potency,[1],3.55 µM (active)
same,Potency,[2],7.08 µM (active)
same,Potency,[4],1.12 µM (active)
same,Potency,[6],11.2 µM (active)
same,outcome,[5],inactive
Clc1ccc(N2CC3CCC(C2)N3)nn1,Potency,[1],inactive
same,Potency,[7],inactive
same,Potency,[8],inactive
same,Potency,[3],inactive
same,Potency,[6],inactive
same,outcome,[9],inactive
same,outcome,[5],inactive
c1ccc2c(N3CCNCC3)cccc2c1,Potency,[1],12.6 µM (active)
same,Potency,[2],12.6 µM (active)
same,Potency,[8],10 µM (active)
same,Potency,[3],11.2 µM (active)
same,Potency,[4],7.94 µM (active)
same,outcome,[5],inactive
C[N+]1(C)CCOC(O)(c2ccc(-c3ccc(C4(O)C[N+](C)(C)CCO4)cc3)cc2)C1 (configuration not stated),Potency,[1],inactive
same,Potency,[8],inactive
same,Potency,[3],inactive
same,outcome,[9],inactive
same,outcome,[5],inactive
CN(N=O)c1ccc(O)c(O)c1,Potency,[1],inactive
same,Potency,[7],inactive
same,Potency,[8],inactive
same,Potency,[3],inactive
O=c1c2ccccc2[se]n1-c1ccccc1,Potency,[1],14.1 µM (active)
same,Potency,[2],14.1 µM (active)
same,Potency,[4],17.8 µM (active)
same,outcome,[5],inactive
COc1cc(CC(C)N)c(OC)cc1I (configuration not stated),Potency,[1],10 µM (active)
same,Potency,[2],6.31 µM (active)
same,Potency,[7],inactive
same,Potency,[8],inactive
same,Potency,[4],4.47 µM (active)
same,Potency,[6],inactive
same,outcome,[5],inactive
O=C/C=C/c1ccccc1,outcome,[10],inactive
O=C(O)C(Cl)(Cl)Cl,outcome,[10],inactive
O=Cc1ccco1,outcome,[10],inactive
S=C=S,outcome,[10],inactive
Cc1sc2ccccc2c1CC1=NCCN1,Potency,[2],14.1 µM (active)
same,Potency,[4],8.91 µM (active)
same,outcome,[9],inactive
same,outcome,[5],inactive
CCCCCCCCOC(=O)c1ccccc1C(=O)OCCCCCCCC,outcome,[10],inactive
CN1CCC(c2c[nH]c3ccc(O)cc23)CC1,Potency,[7],10 µM (active)
same,Potency,[3],inactive
same,Potency,[4],8.91 µM (active)
same,outcome,[9],inactive
same,outcome,[5],inactive
C=CCN=C=S,outcome,[10],inactive
CC(C)NP(=O)(NC(C)C)OP(=O)(NC(C)C)NC(C)C,Potency,[3],inactive
same,Potency,[4],11.2 µM (active)
same,outcome,[9],inactive
same,outcome,[5],inactive
CCOC(=O)c1ccccc1C(=O)OCC,outcome,[10],inactive
C[C@H]1CCC[C@H](O)CCCCCc2cc(O)cc(O)c2C(=O)O1,outcome,[10],inactive
OC1CCCCC1N1CCC(c2ccccc2)CC1 (configuration not stated),Potency,[7],inactive
same,Potency,[8],inactive
same,Potency,[3],inactive
same,Potency,[4],10 µM (active)
same,Potency,[6],inactive
same,outcome,[9],inactive
same,outcome,[5],inactive
OCc1cnc[nH]1,Potency,[2],7.94 µM (active)
same,Potency,[3],inactive
same,Potency,[6],10 µM (active)
same,outcome,[5],inactive
[O]=[Cd],outcome,[10],inactive
CCCN1CC[C@@H]2c3cc(O)ccc3CC[C@@H]21,Potency,[7],inactive
same,Potency,[3],inactive
same,Potency,[4],10 µM (active)
same,Potency,[6],inactive
same,outcome,[9],inactive
same,outcome,[5],inactive
CN(C(=O)Cc1ccc(Cl)c(Cl)c1)C(CN1CCCC1)c1cccc(OCC(=O)O)c1 (configuration not stated),Potency,[7],inactive
same,Potency,[3],inactive
same,Potency,[4],14.1 µM (active)
same,Potency,[6],inactive
same,outcome,[5],inactive
NCC(O)c1cc(O)c(O)cc1F (configuration not stated),Potency,[2],inactive
same,Potency,[7],inactive
same,Potency,[8],inactive
same,Potency,[3],inactive
same,Potency,[6],inactive
same,outcome,[5],inactive
NC(=O)c1ccc(OCC(O)CN2CC=C(c3ccc(F)cc3)CC2)cc1 (configuration not stated),Potency,[2],10 µM (active)
same,Potency,[7],11.2 µM (active)
same,Potency,[4],7.94 µM (active)
same,outcome,[5],inactive
